According to article PMC7862700, “An all-to-all approach to the identification of sequence-specific readers for epigenetic DNA modifications on cytosine”:

What was measured:
Experiment in all cases: DAPPL (digital affinity profiling via proximity ligation, sequencing); 10 mM Tris-HCl pH 7.5, 50 mM NaCl, 1 mM DTT, 4% glycerol, room temperature, 30 min; GST-TFs on glutathione beads, 16-mer random dsDNA library, 0.1% formaldehyde crosslink after washing; high values mean tight binding
Conditions in all cases: protein: recombinant; tags: N-terminal GST; dsDNA, one strand shown
[1] = molecular target: T1, FLI1 (Homo sapiens, UniProt Q01543 1-452)
T1 sequence: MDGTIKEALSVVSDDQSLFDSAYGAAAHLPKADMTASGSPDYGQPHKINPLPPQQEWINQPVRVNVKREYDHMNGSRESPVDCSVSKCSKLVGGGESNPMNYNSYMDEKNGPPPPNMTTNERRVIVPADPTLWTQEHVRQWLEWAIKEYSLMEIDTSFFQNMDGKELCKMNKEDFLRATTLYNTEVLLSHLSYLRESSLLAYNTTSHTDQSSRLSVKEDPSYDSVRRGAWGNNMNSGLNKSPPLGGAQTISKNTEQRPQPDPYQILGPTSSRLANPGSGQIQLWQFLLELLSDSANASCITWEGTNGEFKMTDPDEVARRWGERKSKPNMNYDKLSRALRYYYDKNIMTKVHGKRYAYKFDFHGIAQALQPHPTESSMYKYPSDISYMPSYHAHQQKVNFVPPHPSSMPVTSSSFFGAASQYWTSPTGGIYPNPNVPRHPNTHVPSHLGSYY
Summary of the method: (§1)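 Pools were built from human transcription factors expressed in yeast as GST fusions, captured on glutathione beads and DNA-barcoded, along with a tag-only sample. Incubation with 200 nmole of a 16-mer random double-stranded DNA library lasted 30 min at room temperature in Tris/NaCl/DTT/glycerol buffer, and was followed by washing, 0.1% formaldehyde crosslinking, proximity ligation, PCR amplification and Illumina NextSeq500 sequencing. Binding signal is the quotient of each hexamer's read frequency for a factor and its frequency for the tag-only sample.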

[2] = molecular target: T2, ELK1 (Homo sapiens, UniProt P19419 1-428)
T2 sequence: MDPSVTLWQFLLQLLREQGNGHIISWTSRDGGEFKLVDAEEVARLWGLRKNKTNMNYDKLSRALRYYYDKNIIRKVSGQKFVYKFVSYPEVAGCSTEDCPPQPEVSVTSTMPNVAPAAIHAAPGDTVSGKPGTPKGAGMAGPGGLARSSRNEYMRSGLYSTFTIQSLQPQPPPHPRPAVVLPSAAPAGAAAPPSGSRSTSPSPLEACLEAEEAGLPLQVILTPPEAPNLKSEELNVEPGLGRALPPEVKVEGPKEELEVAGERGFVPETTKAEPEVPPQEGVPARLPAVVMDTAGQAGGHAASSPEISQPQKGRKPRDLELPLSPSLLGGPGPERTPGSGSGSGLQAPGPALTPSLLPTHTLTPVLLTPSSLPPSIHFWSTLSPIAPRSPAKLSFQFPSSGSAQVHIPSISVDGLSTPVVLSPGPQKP
Summary of the method: as §1

[3] = molecular target: T3, GABPA (Homo sapiens, UniProt Q06546 1-454)
T3 sequence: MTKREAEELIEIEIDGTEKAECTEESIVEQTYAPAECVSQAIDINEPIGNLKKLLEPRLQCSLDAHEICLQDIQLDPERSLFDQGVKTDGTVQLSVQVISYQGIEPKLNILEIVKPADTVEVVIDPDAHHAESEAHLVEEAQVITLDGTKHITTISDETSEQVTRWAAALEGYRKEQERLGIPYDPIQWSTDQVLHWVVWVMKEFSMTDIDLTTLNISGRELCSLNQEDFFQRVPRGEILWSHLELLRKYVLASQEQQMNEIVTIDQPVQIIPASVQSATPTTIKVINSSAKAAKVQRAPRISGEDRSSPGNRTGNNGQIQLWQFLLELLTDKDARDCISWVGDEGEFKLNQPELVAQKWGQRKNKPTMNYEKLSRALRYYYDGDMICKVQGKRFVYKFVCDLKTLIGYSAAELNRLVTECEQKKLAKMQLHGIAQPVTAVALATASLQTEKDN
Summary of the method: as §1

[4] = molecular target: T4, ERG (Homo sapiens, UniProt P11308 1-479)
T4 sequence: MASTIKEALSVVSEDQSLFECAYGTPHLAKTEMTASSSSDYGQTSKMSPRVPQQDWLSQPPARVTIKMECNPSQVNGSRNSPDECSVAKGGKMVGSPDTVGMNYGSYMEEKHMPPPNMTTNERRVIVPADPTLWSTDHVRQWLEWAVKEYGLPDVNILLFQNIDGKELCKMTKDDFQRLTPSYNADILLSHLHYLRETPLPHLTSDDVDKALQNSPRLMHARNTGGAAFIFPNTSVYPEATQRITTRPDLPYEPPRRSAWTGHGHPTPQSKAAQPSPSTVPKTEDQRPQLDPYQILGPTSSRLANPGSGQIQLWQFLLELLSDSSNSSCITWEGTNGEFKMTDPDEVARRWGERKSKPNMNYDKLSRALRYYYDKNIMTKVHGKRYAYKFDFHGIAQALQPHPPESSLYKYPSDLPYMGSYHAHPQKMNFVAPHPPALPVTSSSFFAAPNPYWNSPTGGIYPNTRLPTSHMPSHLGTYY
Summary of the method: as §1

[5] = molecular target: ELF1 (Homo sapiens, UniProt P32519 1-619)
ELF1, sequence (P32519 whole entry): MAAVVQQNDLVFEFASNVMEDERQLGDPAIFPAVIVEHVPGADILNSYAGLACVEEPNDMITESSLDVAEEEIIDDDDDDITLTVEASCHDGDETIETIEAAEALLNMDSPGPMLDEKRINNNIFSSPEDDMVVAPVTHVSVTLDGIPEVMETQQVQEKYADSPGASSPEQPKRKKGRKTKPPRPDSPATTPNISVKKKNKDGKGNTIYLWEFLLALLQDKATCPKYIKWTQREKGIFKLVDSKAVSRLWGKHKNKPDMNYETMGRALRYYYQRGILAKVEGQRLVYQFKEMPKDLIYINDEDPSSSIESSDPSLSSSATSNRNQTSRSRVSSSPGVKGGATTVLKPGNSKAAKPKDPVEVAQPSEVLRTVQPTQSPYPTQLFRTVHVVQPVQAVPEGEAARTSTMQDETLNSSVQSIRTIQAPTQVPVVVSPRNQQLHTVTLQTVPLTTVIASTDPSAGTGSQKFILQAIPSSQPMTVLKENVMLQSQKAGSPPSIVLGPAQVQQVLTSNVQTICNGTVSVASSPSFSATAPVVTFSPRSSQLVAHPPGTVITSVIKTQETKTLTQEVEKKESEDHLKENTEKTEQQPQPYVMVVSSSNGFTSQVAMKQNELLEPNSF
Summary of the method: as §1

[6] = molecular target: T5, EHF (Homo sapiens, UniProt Q9NZC4 1-300)
T5 sequence: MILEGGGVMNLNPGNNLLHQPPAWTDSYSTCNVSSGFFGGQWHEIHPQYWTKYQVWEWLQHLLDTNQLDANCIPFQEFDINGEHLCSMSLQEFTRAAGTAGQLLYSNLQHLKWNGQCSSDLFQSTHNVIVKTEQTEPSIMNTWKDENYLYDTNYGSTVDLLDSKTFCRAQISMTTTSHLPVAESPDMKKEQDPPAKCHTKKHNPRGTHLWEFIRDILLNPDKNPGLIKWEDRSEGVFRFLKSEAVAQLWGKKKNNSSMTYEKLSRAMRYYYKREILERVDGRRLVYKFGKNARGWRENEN
Summary of the method: as §1

[7] = molecular target: SPI1 (Homo sapiens, UniProt P17947 1-270)
Summary of the method: as §1

[8] = molecular target: SPIB (Homo sapiens, UniProt Q01892 1-262)
SPIB, sequence (Q01892 whole entry): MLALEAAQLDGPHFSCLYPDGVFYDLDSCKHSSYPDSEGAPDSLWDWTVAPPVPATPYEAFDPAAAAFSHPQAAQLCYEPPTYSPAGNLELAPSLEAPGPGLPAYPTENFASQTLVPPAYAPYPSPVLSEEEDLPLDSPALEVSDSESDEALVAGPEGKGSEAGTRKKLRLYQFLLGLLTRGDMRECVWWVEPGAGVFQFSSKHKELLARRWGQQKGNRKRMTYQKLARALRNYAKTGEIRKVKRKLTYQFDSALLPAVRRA
Summary of the method: as §1

[9] = molecular target: T6, FEV (Homo sapiens, UniProt Q99581 1-238)
T6 sequence: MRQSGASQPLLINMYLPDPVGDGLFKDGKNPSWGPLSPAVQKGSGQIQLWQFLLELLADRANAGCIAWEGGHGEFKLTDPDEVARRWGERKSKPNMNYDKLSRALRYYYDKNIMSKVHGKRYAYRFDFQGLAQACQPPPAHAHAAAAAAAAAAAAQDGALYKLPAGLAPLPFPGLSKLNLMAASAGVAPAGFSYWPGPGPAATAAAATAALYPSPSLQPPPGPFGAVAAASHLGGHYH
Summary of the method: as §1

[10] = molecular target: ETV5 (Homo sapiens, UniProt P41161 1-510)
ETV5, sequence (P41161 whole entry): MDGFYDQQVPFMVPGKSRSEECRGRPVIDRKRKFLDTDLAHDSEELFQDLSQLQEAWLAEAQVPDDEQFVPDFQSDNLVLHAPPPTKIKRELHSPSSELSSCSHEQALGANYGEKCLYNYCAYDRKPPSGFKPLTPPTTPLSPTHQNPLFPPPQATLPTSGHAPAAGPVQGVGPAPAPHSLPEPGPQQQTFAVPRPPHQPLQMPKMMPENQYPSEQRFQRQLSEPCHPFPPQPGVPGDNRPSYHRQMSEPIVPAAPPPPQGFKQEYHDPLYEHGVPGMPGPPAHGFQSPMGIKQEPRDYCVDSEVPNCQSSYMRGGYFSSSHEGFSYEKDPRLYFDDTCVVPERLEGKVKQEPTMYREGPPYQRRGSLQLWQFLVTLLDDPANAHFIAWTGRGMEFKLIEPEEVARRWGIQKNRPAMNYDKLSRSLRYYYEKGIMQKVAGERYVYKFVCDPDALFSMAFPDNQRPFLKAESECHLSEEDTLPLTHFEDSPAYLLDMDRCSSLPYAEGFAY
Summary of the method: as §1

[11] = molecular target: ELF4 (Homo sapiens, UniProt Q99607 1-663)
ELF4, sequence (Q99607 whole entry): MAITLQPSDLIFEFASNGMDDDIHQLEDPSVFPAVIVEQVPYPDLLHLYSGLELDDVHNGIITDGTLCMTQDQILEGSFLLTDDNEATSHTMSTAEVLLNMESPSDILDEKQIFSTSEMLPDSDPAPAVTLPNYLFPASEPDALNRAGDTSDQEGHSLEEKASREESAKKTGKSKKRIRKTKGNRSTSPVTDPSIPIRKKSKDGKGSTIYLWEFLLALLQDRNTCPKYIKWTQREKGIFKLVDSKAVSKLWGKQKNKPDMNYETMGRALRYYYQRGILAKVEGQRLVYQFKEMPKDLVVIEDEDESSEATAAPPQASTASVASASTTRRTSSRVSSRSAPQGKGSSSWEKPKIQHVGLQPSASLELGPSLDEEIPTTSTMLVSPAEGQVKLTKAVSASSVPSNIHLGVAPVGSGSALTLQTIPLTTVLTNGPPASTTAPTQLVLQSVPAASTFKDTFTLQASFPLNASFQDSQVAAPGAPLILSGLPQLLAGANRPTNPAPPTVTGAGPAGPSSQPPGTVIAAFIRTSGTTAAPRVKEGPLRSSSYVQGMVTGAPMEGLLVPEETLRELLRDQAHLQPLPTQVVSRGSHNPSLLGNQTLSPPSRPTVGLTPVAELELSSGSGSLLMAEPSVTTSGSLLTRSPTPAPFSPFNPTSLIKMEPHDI
Summary of the method: as §1

[12] = molecular target: T7, ETV2 (Homo sapiens, UniProt O00321 1-342)
T7 sequence: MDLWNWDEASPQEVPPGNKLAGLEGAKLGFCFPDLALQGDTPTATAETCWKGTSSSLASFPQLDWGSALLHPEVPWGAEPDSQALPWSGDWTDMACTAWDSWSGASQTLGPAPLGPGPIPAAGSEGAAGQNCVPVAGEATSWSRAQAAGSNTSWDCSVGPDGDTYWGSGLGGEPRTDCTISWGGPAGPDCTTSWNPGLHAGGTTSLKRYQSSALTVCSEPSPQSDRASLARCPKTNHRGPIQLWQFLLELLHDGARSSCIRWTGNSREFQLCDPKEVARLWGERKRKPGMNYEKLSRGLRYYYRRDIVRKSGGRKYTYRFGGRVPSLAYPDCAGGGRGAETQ
Summary of the method: as §1

[13] = molecular target: T8, ELF3 (Homo sapiens, UniProt P78545 1-371)
T8 sequence: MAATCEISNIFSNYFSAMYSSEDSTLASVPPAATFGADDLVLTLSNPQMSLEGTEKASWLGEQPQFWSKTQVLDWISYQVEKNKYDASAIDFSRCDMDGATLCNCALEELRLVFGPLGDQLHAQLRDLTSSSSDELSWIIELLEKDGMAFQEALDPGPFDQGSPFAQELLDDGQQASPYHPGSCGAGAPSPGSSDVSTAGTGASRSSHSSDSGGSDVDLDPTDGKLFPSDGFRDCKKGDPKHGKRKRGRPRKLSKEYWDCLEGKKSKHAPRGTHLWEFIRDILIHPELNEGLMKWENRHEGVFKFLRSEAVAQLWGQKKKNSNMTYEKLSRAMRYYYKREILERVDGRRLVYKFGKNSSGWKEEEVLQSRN
Summary of the method: as §1

[14] = molecular target: ETV1 (Homo sapiens, UniProt P50549 1-477)
ETV1, sequence (P50549 whole entry): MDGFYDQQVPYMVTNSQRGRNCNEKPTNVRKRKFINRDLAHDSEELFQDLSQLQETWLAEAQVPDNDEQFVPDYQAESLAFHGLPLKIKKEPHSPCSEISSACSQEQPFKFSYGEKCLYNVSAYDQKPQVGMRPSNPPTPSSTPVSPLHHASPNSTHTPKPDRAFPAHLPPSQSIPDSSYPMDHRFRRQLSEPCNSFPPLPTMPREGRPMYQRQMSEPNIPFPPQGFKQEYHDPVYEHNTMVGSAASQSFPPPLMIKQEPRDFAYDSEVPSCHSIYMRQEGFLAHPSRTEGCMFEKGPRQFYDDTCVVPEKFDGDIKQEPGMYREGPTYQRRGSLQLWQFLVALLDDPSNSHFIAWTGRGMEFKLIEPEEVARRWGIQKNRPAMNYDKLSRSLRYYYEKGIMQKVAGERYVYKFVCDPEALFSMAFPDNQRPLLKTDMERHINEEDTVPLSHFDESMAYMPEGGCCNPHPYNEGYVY
Summary of the method: as §1

[15] = molecular target: T9, ERF (Homo sapiens, UniProt P50548 1-548)
T9 sequence: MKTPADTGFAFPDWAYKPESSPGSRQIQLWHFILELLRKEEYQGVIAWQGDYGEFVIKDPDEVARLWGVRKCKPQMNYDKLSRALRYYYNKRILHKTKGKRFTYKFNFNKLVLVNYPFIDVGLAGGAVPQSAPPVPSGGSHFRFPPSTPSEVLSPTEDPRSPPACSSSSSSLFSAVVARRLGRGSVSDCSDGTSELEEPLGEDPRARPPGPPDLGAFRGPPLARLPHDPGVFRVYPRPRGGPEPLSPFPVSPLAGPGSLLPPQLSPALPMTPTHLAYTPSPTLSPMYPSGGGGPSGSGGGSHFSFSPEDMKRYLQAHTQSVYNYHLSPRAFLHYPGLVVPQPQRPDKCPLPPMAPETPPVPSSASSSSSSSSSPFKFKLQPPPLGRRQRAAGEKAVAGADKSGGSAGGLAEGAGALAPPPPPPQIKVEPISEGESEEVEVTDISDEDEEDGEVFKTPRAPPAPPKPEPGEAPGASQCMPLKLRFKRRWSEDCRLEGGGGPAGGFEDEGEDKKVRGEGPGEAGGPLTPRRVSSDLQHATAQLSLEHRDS
Summary of the method: as §1

[16] = molecular target: T10, ETV3L (Homo sapiens, UniProt Q6ZN32 1-361)
T10 sequence: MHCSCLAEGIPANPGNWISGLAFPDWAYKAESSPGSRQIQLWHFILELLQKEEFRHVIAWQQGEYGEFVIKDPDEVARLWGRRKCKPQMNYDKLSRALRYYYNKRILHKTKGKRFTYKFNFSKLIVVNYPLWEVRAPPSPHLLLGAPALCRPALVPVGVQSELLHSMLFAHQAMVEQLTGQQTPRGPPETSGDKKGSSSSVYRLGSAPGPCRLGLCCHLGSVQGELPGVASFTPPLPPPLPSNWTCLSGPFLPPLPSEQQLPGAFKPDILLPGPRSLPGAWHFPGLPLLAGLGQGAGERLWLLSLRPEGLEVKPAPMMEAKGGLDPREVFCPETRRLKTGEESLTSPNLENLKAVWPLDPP
Summary of the method: as §1

[17] = molecular target: T11, ETS2 (Homo sapiens, UniProt P15036 1-469)
T11 sequence: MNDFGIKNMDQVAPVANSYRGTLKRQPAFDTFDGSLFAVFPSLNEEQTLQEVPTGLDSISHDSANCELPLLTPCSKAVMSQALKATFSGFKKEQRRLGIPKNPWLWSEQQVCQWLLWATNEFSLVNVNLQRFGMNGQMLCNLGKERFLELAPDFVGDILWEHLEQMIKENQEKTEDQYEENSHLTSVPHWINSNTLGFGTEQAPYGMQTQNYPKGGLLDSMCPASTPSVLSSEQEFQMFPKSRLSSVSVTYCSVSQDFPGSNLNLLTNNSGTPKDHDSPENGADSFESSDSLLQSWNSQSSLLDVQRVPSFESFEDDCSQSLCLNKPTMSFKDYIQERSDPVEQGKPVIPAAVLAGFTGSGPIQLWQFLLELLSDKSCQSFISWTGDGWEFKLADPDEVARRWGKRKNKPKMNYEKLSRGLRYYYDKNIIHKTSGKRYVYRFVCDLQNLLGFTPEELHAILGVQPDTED
Summary of the method: as §1

[18] = molecular target: T12, ETV7 (Homo sapiens, UniProt Q9Y603 1-341)
T12 sequence: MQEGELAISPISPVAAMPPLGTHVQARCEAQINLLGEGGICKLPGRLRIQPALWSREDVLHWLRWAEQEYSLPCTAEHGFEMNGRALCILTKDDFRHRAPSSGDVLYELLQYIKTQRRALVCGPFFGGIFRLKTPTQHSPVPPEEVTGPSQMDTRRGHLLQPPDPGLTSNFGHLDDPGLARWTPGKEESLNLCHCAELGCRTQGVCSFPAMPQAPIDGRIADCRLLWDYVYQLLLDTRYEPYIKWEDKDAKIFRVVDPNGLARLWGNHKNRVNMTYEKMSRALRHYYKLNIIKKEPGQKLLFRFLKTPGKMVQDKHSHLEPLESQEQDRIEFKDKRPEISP
Summary of the method: as §1

[19] = molecular target: T13, ETV3 (Homo sapiens, UniProt P41162-2 1-143)
T13 sequence: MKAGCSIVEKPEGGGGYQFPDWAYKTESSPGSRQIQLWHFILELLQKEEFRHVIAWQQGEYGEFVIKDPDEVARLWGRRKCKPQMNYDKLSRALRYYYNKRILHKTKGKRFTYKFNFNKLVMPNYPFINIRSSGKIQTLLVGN
Summary of the method: as §1

[20] = molecular target: ETV6 (Homo sapiens, UniProt P41212 1-452)
ETV6, sequence (P41212 whole entry): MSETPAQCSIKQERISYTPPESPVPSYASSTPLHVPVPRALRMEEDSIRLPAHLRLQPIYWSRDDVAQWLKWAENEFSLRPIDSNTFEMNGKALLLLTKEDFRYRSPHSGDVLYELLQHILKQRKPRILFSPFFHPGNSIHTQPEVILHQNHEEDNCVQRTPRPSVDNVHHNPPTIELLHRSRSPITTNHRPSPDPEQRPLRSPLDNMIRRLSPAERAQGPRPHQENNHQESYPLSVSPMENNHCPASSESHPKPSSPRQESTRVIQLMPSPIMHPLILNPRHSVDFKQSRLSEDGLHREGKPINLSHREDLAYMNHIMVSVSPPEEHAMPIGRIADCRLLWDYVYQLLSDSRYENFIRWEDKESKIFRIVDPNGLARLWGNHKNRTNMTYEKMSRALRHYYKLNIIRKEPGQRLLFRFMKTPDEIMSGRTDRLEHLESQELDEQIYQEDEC
Summary of the method: as §1

Sequence: CGATGT
- binding signal [1]: 1.1 fold enrichment (6-mer frequency, TF over GST control)
- binding signal [2]: 1.07 fold enrichment (6-mer frequency, TF over GST control)
- binding signal [3]: 1.08 fold enrichment (6-mer frequency, TF over GST control)
- binding signal [4]: 1.08 fold enrichment (6-mer frequency, TF over GST control)
- binding signal [5]: 1.03 fold enrichment (6-mer frequency, TF over GST control)
- binding signal [6]: 1.11 fold enrichment (6-mer frequency, TF over GST control)
- binding signal [7]: 1.15 fold enrichment (6-mer frequency, TF over GST control)
- binding signal [8]: 1.08 fold enrichment (6-mer frequency, TF over GST control)
- binding signal [9]: 1.06 fold enrichment (6-mer frequency, TF over GST control)
- binding signal [10]: 1.1 fold enrichment (6-mer frequency, TF over GST control)
- binding signal [11]: 1.04 fold enrichment (6-mer frequency, TF over GST control)
- binding signal [12]: 1.07 fold enrichment (6-mer frequency, TF over GST control)
- binding signal [13]: 1.11 fold enrichment (6-mer frequency, TF over GST control)
- binding signal [14]: 1.1 fold enrichment (6-mer frequency, TF over GST control)
- binding signal [15]: 1.16 fold enrichment (6-mer frequency, TF over GST control)
- binding signal [16]: 1.09 fold enrichment (6-mer frequency, TF over GST control)
- binding signal [17]: 1.12 fold enrichment (6-mer frequency, TF over GST control)
- binding signal [18]: 1.14 fold enrichment (6-mer frequency, TF over GST control)
- binding signal [19]: 1.19 fold enrichment (6-mer frequency, TF over GST control)
- binding signal [20]: 1.03 fold enrichment (6-mer frequency, TF over GST control)
